Assay results taken from paper PMC4552634, “A New Set of Chemical Starting Points with Plasmodium falciparum Transmission-Blocking Potential for Antimalarial Drug Discovery” (PLoS ONE, 2015).
About 3,200 (25%) of roughly 13,000 compounds showed an effect of 50% or more. The list shows a part of the results.

What follows are compounds tested on P. falciparum stage V gametocytes. Conditions: 48 h, 5 µM; inhibitor.
Design: BacTiter-Glo ATP luminescence viability of purified stage V gametocytes in 384-well plates, per cent inhibition versus DMSO

Going from `CS(=O)(=O)Cc1ccc(Nc2nccc(-c3c(-c4cccc(C(=O)Nc5c(F)cccc5F)c4)nn4ccccc34)n2)cc1` [TCMDC-135742] to `NC(=O)c1cccc(C(=O)Nc2cccc(-c3ccc(-c4nc5ccccc5[nH]4)s3)c2)c1` [TCMDC-132195], the “% Inhibition” value rises from -95.17% to 9.45%.

First: CCCN1CCN(CCCNC(=O)c2cc3c(Cl)nc4ccc(C)cc4c3s2)CC1 [TCMDC-124441]
Second: Cc1ccc2nc(Cl)c3cc(C(=O)NCCCN4CCCC4)sc3c2c1 [TCMDC-125000]
The “% Inhibition” value of the first is lower: 16.62% for the first, 29.06% for the second.

First: Cc1cc(C)c2nc(N3CCC(C(=O)NCCCN4CCC(N5CCCCC5)CC4)CC3)sc2c1 [TCMDC-124448]
Second: O=C(NCCCN1CCC(N2CCCCC2)CC1)c1ccc2nc(N3CCCCC3)sc2c1 [TCMDC-124404]
The “% Inhibition” value of the first is higher: 62.4% for the first, 56.64% for the second.

Compared with `O=C(NCCCN1CCC(N2CCCCC2)CC1)c1ccc(N2CCOc3ccccc32)s1` [TCMDC-125271], `O=C(NCCCN1CCC(N2CCCCC2)CC1)C1=Cc2cc(Br)ccc2OC1` [TCMDC-124696] is lower in “% Inhibition” value: 84.69% for the first, 29.02% for the second.

Compared with `CCCCCCNC(=O)c1nn(CCN2CCC(N3CCCC3)CC2)cc1-c1ccc(Cl)c(Cl)c1` [TCMDC-141907], `Cc1ccc2nc3sc(C(=O)NCCCN4CCC(N5CCCCC5)CC4)cc3cc2c1` [TCMDC-125157] is higher in “% Inhibition” value: 27.94% for the first, 73.7% for the second.

First: N#Cc1ccc(-c2ccc(C(=O)NCCCCN3CCC(n4cnc5ccccc54)CC3)cc2)cc1 [TCMDC-138796]
Second: c1cc(CNCCN2CCNCC2)cc(-c2ccc(-c3nc4ccccc4[nH]3)cc2)c1 [TCMDC-132861]
The “% Inhibition” value of the first is lower: -25.18% for the first, 85.05% for the second.

First: Cc1c(C(=O)C2CC2CN2CCC(N3CCCCC3)CC2)sc2ccccc12 (centres unmarked) [TCMDC-132576]
Second: O=C(c1ccc(Cl)c(Cl)c1)N1CCc2c([nH]c3ccccc23)C1CN1CCCC1 (centres unmarked) [TCMDC-139011]
The “% Inhibition” value of the first is lower: 19.76% for the first, 81.19% for the second.

Compared with `O=C(NC1CC1)c1ccc(N2CCOc3ccc(Cl)cc32)s1` [TCMDC-125270], `CN(C(=O)/C=C/c1ccccc1F)C1CCN(CCCCCNC(=O)/C=C/c2ccc(Cl)c(Cl)c2)CC1` [TCMDC-139992] is higher in “% Inhibition” value: 3.185% for the first, 46.22% for the second.

First: CCOCCCNc1nc2cc(OC)c(OC)cc2c2nc(-c3ccccc3)nn12 [TCMDC-124406]
Second: CN(C)CCNCc1cccc(-c2cccc(-c3nc4ccccc4[nH]3)c2)c1 [TCMDC-132680]
The “% Inhibition” value of the first is lower: -8.61% for the first, 40.55% for the second.

Going from `COc1ccc2nccc(N3CCCN(CCNS(=O)(=O)c4ccc5c(c4)NC(=O)CS5)CC3)c2n1` [TCMDC-134651] to `COc1ccc2nccc([C@H](O)CN3CCC(NCc4nc5c(F)cccc5[nH]4)CC3)c2c1` [TCMDC-141062], the “% Inhibition” value falls from 20.86% to -21.41%.

First: CCC(C)CN1CCC(N(C)c2cc(NC(=O)c3cccc(C)c3)ccn2)CC1 (centres unmarked) [TCMDC-134950]
Second: CN(c1cc(NC(=O)c2ccccc2)ccn1)C1CCN(Cc2cccc(F)c2)CC1 [TCMDC-135011]
The “% Inhibition” value of the first is lower: -9.268% for the first, 9.307% for the second.

Going from `CC(CN(C)C)C(=O)Nc1ccc(-c2cccc(-c3nc4ccc(C(F)(F)F)cc4[nH]3)c2)cc1` (centres unmarked) [TCMDC-137109] to `COc1cc2c(cc1C(F)(F)F)N(C(=O)Nc1cccc(-c3ccc(CN(C)C)cc3)c1)CC2` [TCMDC-139014], the “% Inhibition” value rises from -30.4% to 97.51%.

Going from `COc1ccc(-n2ccnc2)cc1CNC1CCN(CC2Cn3c(=O)ccc4ccc(F)c2c43)CC1` (centres unmarked) [TCMDC-134407] to `COc1ccccc1/C=C/C(=O)N(C)C1CCN(CCCCCNC(=O)/C=C/c2ccc(Cl)c(Cl)c2)CC1` [TCMDC-139985], the “% Inhibition” value rises from -10.31% to 9.126%.

Compared with `CN1CCC(N(C)C(=O)C=Cc2cn(-c3ccccc3)nc2-c2cc3ccccc3o2)CC1` [TCMDC-124569], `CC(C)CC1c2[nH]c3ccccc3c2CCN1C(=O)CCc1ccccc1` (centres unmarked) [TCMDC-123996] is lower in “% Inhibition” value: 79.49% for the first, -45.79% for the second.

Going from `CCCCCOc1c(CCC)cc(Cc2cnc(N)nc2N)cc1CCC` [TCMDC-137287] to `CCN(CC)CCN(Cc1ccc(-c2ccc(C(F)(F)F)cc2)cc1)C(=O)Cn1c(CCc2cc(F)ccc2F)nc(=O)c2ccccc21` [TCMDC-140941], the “% Inhibition” value rises from -6.135% to 67.52%.

Going from `COc1cc2c(cc1C(F)(F)F)N(C(=O)Nc1cc(Br)cc(-c3cccnc3)c1)CC2` [TCMDC-139024] to `COc1cc2c(cc1C(F)(F)F)N(C(=O)Nc1cc(-c3ccncc3)cc(-c3cccnc3)c1)CC2` [TCMDC-139040], the “% Inhibition” value falls from 0.01985% to -15.72%.

Going from `CC(C)c1ccc(NC(=O)c2ccc(C(=O)NC3CCN(CC4CCCCC4)CC3)cc2)cc1` [TCMDC-136750] to `O=C(Nc1cccc(-c2ccc(CN3CCCC3)cc2)c1)c1cccc(F)c1` [TCMDC-132647], the “% Inhibition” value rises from -11.44% to 5.119%.

Going from `NC1=NC(Cc2ccccc2)(c2ccncc2)C(=O)N1CCCc1ccccc1` (centres unmarked) [TCMDC-136557] to `c1cc(CNCCN2CCNCC2)cc(-c2cccc(-c3nc4ccccc4[nH]3)c2)c1` [TCMDC-132859], the “% Inhibition” value rises from 2.084% to 95.66%.

First: CN(C)CC1c2[nH]c3ccccc3c2CCN1C(=O)Nc1ccc(Cl)c(Cl)c1 (centres unmarked) [TCMDC-139004]
Second: c1cc(CNCC2CCCO2)cc(-c2cccc(-c3nc4ccccc4[nH]3)c2)c1 (centres unmarked) [TCMDC-133090]
The “% Inhibition” value of the first is higher: 3.866% for the first, 0.6072% for the second.

Compared with `N#Cc1ccc2c(c1)CCN(CCC1CCC(NC(=O)/C=C/c3ccc4[nH]ccc4c3)CC1)CC2` (centres unmarked) [TCMDC-139666], `N#Cc1cccc(C(=O)Nc2cccc(-c3cccc(CN4CCNCC4)c3)c2)c1` [TCMDC-132660] is higher in “% Inhibition” value: 5.34% for the first, 26.75% for the second.

Compared with `O=C(Nc1cccc(F)c1)N(Cc1ccc(-c2cccc(CN3CCNCC3)c2)cc1)C1CCN(Cc2ccccc2)CC1` [TCMDC-139638], `O=C(Nc1cccc(F)c1)N(Cc1ccc(-c2ccc(CN3CCNCC3)cc2)cc1)C1CCN(Cc2ccccc2)CC1` [TCMDC-139654] is lower in “% Inhibition” value: 105.9% for the first, 96.89% for the second.

Compared with `CCn1cnc2c(N3CCCC3=O)cc(C(=O)N[C@@H](Cc3ccccc3)[C@H](O)CNC3CCCCC3)cc21` [TCMDC-135231], `c1cc(CN2CCN(CCN3CCOCC3)CC2)cc(-c2ccc(-c3nc4ccccc4[nH]3)cc2)c1` [TCMDC-133939] is higher in “% Inhibition” value: -30.5% for the first, -22.81% for the second.

First: CCN(CC)CCN(Cc1ccc(-c2ccc(C(F)(F)F)cc2)cc1)C(=O)Cn1c(CCc2cc(F)c(F)cc2F)nc(=O)c2ccccc21 [TCMDC-140949]
Second: CNCCNCc1cccc(-c2ccc(-c3nc4ccccc4[nH]3)cc2)c1 [TCMDC-132839]
The “% Inhibition” value of the first is higher: 56.5% for the first, 24.41% for the second.

In the case of `Cc1[nH]c2ccc([N+](=O)[O-])cc2c1C1=CCN(C)CC1` [TCMDC-139186], the “% Inhibition” value was -16.2%.
